# Assay results reported in the supplement of paper PMC6555819.
# System: LXRa homodimer (NR concentration 270 nM)
# Assay: PBM binding z-score (relative to random genomic background probes); higher = stronger binding; sequences stand for … in GC…GCGATTGACAGCGTAGAATGAAGG
# Outline: (§1)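 Regression normalization was applied to scanned fluorescence from custom Agilent 4×180K protein-binding microarrays. Before scanning, arrays were incubated 1 h with ligand-free nuclear receptor dimers, and binding was detected with antibodies against each partner (one per run). Binding z-scores use the random background probes as reference.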
row,Sequence,PBM binding z-score
1,ATCTCAAGGTAAAGTTCAGTGAAAGATCGATAGA,1.5
2,GCTAGTTGGTTAGTAAAAGGTCACACACCGGTCG,4.85
3,CCTAGTTGGTCAGGAGGTCACTCACCGGATATGA,1.57
4,ACGAGCAGGCCAAGGGTCACTCAAGATTAGTCCG,0.215
5,TGAATGAGGTTATAAGTTCAGGGAACGTTGCAAA,0.29
6,ATTTCTAGGTAAGACTCAGTTCAGTGAAGAACGC,0.909
7,TCTATTAGTTGAAGGGCAACCGCCGAGTCCGTTT,0.578
8,TCTAGCAGGCCGGAGGGTCACTCAAGAGGTACGG,-0.517
9,TCTCGGAGGACACGAAAGGTTAGAGCTCGACATC,-0.0791
10,ATATGTAGGTTACATCCGGGTCAATCAGGCTATG,1.05
11,GATACAGGGTAAAGGCCAGAGTACGCGTATTGAT,-0.132
12,CCGACTGGGGCATAAGGTTGCCATAAGCCAGCCC,-0.75
13,CCTCGGAGGACAGAAGGTCAGAGCAGTCCGCTTT,0.116
14,ACTATTAGGTGAGACGAGGGCAACCGATAGGTTG,0.00247
15,CGAACTAGGTCACGAAAGGTCAAAGTCGAATGAC,7.39
16,CCTTACAGGTCACTCCAGGTTATAGCATCGGAGT,5.05
17,AGAATGAGGTTACCAAAGATCAGGGGAACGCTTG,-0.402
18,GCATTTAGGTAATACAAGGTGAAAGTCCGATTGT,0.274
19,TTACCAAGGTGAGCTGAGGTCATTGATCCAACTC,2.23
20,AGAATGAGGATATTAAGATCAGGGAATTGCGGTC,0.0165

row,Sequence,PBM binding z-score
1,ACTGTTAGTTGACTTAGGGCAACCGATACGACGC,0.206
2,ATCTCTAGGTAACCATGTTCAGTGAATGCCGAAC,0.00917
3,CGTCCAAGGTGAAAGGTCAGTGAAGAGATGACGG,0.846
4,ACTAGTTGGTCAACTGAGGTCACACACAATTCGG,3.24
5,TCTCCTAGGTCAACGATGGTCAGCTAATCTGCTA,0.622
6,CAAACTAGGTCACAGAGGTCAAGGTCCGTGCGTA,5.6
7,ACTCTGAGGACAAAGGTCAGAGCTACGCCAGTGA,1.44
8,TCATATAGGTAAACAGATGAAAGTCCGTAAGTTA,0.342
9,GATACAGGGTCAGCTGGAGGCCAGAGTATGGAAA,-0.49
10,AGAATGAGGTTATTAAGGTCAGGGAATTGCGGTC,3.44
11,TCGAGAAGGTTACCAATGGGGCATTCAGCTTTCT,-0.534
12,TCGAGTAGGTAAGGGGCATTCAGAATGGCGTCGA,-0.436
13,TCTCGGAGGACACGAAGGTCAGATCTTTCCAGAG,1.09
14,ATACCAAGGTGATCGTAAGGTCGTTGATACTAAC,0.729
15,CTACCAAGGTGAACAAGGTCGTTGATTACTATTC,0.19
16,AATACAGGATCATCGTAGGCCAGAGTACGCACAG,0.0212
17,ATACCACGGTGATCGTGAGGTCGTTGATACTAAC,0.899
18,GCTTGTAGATCAAGGTTAGGAAAGACTAAGCTAA,-0.468
19,CGAACTAGGTCAGACCAGGACAGTGAAGGATGAT,-0.304
20,CCGACTGGGGCAAAGGTTACCATTCTCAGTACGA,-0.141

# System: LXRb:RXRa (NR concentration 270 nM, RXRa partner concentration 90 nM)
# Assay: as above
# Outline: as §1
row,Sequence,PBM binding z-score
1,ATCTCAAGGTAAAGTTCAGTGAAAGATCGATAGA,1.42
2,GCTAGTTGGTTAGTAAAAGGTCACACACCGGTCG,4.1
3,CCTAGTTGGTCAGGAGGTCACTCACCGGATATGA,2.79
4,ACGAGCAGGCCAAGGGTCACTCAAGATTAGTCCG,2.7
5,TGAATGAGGTTATAAGTTCAGGGAACGTTGCAAA,1.88
6,ATTTCTAGGTAAGACTCAGTTCAGTGAAGAACGC,0.543
7,TCTATTAGTTGAAGGGCAACCGCCGAGTCCGTTT,0.586
8,TCTAGCAGGCCGGAGGGTCACTCAAGAGGTACGG,0.729
9,TCTCGGAGGACACGAAAGGTTAGAGCTCGACATC,0.782
10,ATATGTAGGTTACATCCGGGTCAATCAGGCTATG,2.91
11,GATACAGGGTAAAGGCCAGAGTACGCGTATTGAT,0.0218
12,CCGACTGGGGCATAAGGTTGCCATAAGCCAGCCC,-0.498
13,CCTCGGAGGACAGAAGGTCAGAGCAGTCCGCTTT,1.25
14,ACTATTAGGTGAGACGAGGGCAACCGATAGGTTG,0.202
15,CGAACTAGGTCACGAAAGGTCAAAGTCGAATGAC,7.24
16,CCTTACAGGTCACTCCAGGTTATAGCATCGGAGT,5.43
17,AGAATGAGGTTACCAAAGATCAGGGGAACGCTTG,3.15
18,GCATTTAGGTAATACAAGGTGAAAGTCCGATTGT,0.493
19,TTACCAAGGTGAGCTGAGGTCATTGATCCAACTC,3.33
20,AGAATGAGGATATTAAGATCAGGGAATTGCGGTC,-0.53

row,Sequence,PBM binding z-score
1,ACTGTTAGTTGACTTAGGGCAACCGATACGACGC,0.367
2,ATCTCTAGGTAACCATGTTCAGTGAATGCCGAAC,0.435
3,CGTCCAAGGTGAAAGGTCAGTGAAGAGATGACGG,3.61
4,ACTAGTTGGTCAACTGAGGTCACACACAATTCGG,3.99
5,TCTCCTAGGTCAACGATGGTCAGCTAATCTGCTA,2.49
6,CAAACTAGGTCACAGAGGTCAAGGTCCGTGCGTA,5.68
7,ACTCTGAGGACAAAGGTCAGAGCTACGCCAGTGA,3.34
8,TCATATAGGTAAACAGATGAAAGTCCGTAAGTTA,0.86
9,GATACAGGGTCAGCTGGAGGCCAGAGTATGGAAA,2.38
10,AGAATGAGGTTATTAAGGTCAGGGAATTGCGGTC,3.59
11,TCGAGAAGGTTACCAATGGGGCATTCAGCTTTCT,1.76
12,TCGAGTAGGTAAGGGGCATTCAGAATGGCGTCGA,0.42
13,TCTCGGAGGACACGAAGGTCAGATCTTTCCAGAG,1.64
14,ATACCAAGGTGATCGTAAGGTCGTTGATACTAAC,1.42
15,CTACCAAGGTGAACAAGGTCGTTGATTACTATTC,1.91
16,AATACAGGATCATCGTAGGCCAGAGTACGCACAG,0.0447
17,ATACCACGGTGATCGTGAGGTCGTTGATACTAAC,0.931
18,GCTTGTAGATCAAGGTTAGGAAAGACTAAGCTAA,-0.37
19,CGAACTAGGTCAGACCAGGACAGTGAAGGATGAT,0.246
20,CCGACTGGGGCAAAGGTTACCATTCTCAGTACGA,2.02
